The supplement of paper PMC8728848
Shown is part of a subset that was picked to be rich in the strongest signals.

Key:
Assay in all cases: glycan array binding signal (z-score within array); higher = stronger binding
Settings in all cases: glycan notation: IUPAC condensed, linker removed
[1] = target: Fuc(a1-2)Gal(b1-3)GalNAc(b1-3)Gal
Outline: (§1)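 Glycan array data were curated from 3228 arrays in the Consortium for Functional Glycomics database and kept only where the protein sequence was available. Glycan names were converted to IUPAC-condensed notation, and columns mapping to the same glycan were averaged. The binding signal is a within-array Z-score, averaged across arrays of the same protein sequence at different concentrations or buffers and across linkers. Negative Z-scores can be read as non-binding.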

[2] = target: Fuc(a1-2)Gal(b1-3)GlcNAc(b1-2)Man(a1-3)[Fuc(a1-2)Gal(b1-3)GlcNAc(b1-2)Man(a1-6)]Man(b1-4)GlcNAc(b1-4)GlcNAc
Outline: as §1

[3] = target: Fuc(a1-2)Gal(b1-4)[Fuc(a1-3)]GlcNAc(b1-3)GalNAc
Outline: as §1

[4] = target: Fuc(a1-2)Gal6S(b1-3)GlcNAc
Outline: as §1

[5] = target: Fuc(a1-2)[Gal(a1-3)]Gal(b1-4)GlcNAc(b1-6)GalNAc
Outline: as §1

[6] = target: Fuc(a1-2)[GalNAc(a1-3)]Gal(b1-3)GlcNAc(b1-2)Man(a1-3)[Fuc(a1-2)[GalNAc(a1-3)]Gal(b1-3)GlcNAc(b1-2)Man(a1-6)]Man(b1-4)GlcNAc(b1-4)GlcNAc
Outline: as §1

[7] = target: Fuc(a1-2)[GalNAc(a1-3)]Gal(b1-3)GlcNAc(b1-3)GalNAc
Outline: as §1

[8] = target: Fuc(a1-2)[GalNAc(a1-3)]Gal(b1-4)Glc
Outline: as §1

[9] = target: Fuc(a1-2)[GalNAc(a1-3)]Gal(b1-4)GlcNAc(b1-3)Gal(b1-4)GlcNAc
Outline: as §1

[10] = target: Fuc(a1-2)[GalNAc(a1-3)]Gal(b1-4)[Fuc(a1-3)]GlcNAc(b1-3)GalNAc
Outline: as §1

[11] = target: Fuc(a1-3)[Gal(b1-4)]GlcNAc(b1-4)Gal(b1-4)[Fuc(a1-3)]GlcNAc
Outline: as §1

[12] = target: Fuc(a1-3)[Gal(b1-4)]GlcNAc(b1-6)GalNAc
Outline: as §1

[13] = target: Fuc(a1-3)[Gal(b1-4)]GlcNAc6S
Outline: as §1

[14] = target: Gal(a1-2)Gal
Outline: as §1

[15] = target: Gal(a1-3)Gal(b1-3)GlcNAc(b1-2)Man(a1-3)[Gal(a1-3)Gal(b1-3)GlcNAc(b1-2)Man(a1-6)]Man(b1-4)GlcNAc(b1-4)GlcNAc
Outline: as §1

[16] = target: Gal(a1-3)Gal(b1-4)GlcNAc
Outline: as §1

[17] = target: Gal(b1-3)Gal
Outline: as §1

[18] = target: Gal(b1-3)GlcNAc(b1-2)Man(a1-3)[GlcNAc(b1-4)][Gal(b1-3)GlcNAc(b1-2)Man(a1-6)]Man(b1-4)GlcNAc(b1-4)GlcNAc
Outline: as §1

[19] = target: Gal(b1-3)[GlcNAc(b1-6)]GalNAc
Outline: as §1

[20] = target: Gal(b1-4)GlcNAc(b1-3)Gal(b1-4)GlcNAc
Outline: as §1

[21] = target: Gal(b1-4)GlcNAc(b1-3)GalNAc
Outline: as §1

[22] = target: Gal6S(b1-4)Glc
Outline: as §1

[23] = target: GalNAc(a1-3)GalNAc(b1-3)Gal(a1-4)Gal(b1-4)Glc
Outline: as §1

[24] = target: GalNAc(b1-3)Gal(a1-4)Gal(b1-4)GlcNAc(b1-3)Gal(b1-4)Glc
Outline: as §1

[25] = target: GalNAc6S(b1-4)GlcNAc
Outline: as §1

[26] = target: GlcNAc(a1-4)Gal(b1-4)GalNAc
Outline: as §1

[27] = target: GlcNAc(a1-4)Gal(b1-4)GlcNAc(b1-3)Gal(b1-4)[Fuc(a1-3)]GlcNAc(b1-3)Gal(b1-4)[Fuc(a1-3)]GlcNAc
Outline: as §1

[28] = target: GlcNAc(b1-3)Gal(b1-4)GlcNAc
Outline: as §1

[29] = target: GlcNAc(b1-3)Gal(b1-4)GlcNAc(b1-3)Gal(b1-4)GlcNAc
Outline: as §1

[30] = target: GlcNAc(b1-6)GalNAc
Outline: as §1

B1: PitA (Streptococcus oralis), G3F8D8 (protein)
chain: MNIRFDFKKVQIIARRLVTLLAILFLCAPISLLNADSTTEPQTTLHKTITPISGQDDKYELSLDITSKLGTETQTDPLDVVLVADLSGSMQNQDVQSFDGRTISRIDALKNTLRGTNGRKGLIDTILSNSNNRLSMVGFGGKIDNKKVDQYWDGNKWRLFRPYWPYERMTKYYDGVSPWDDANTILGWSNNARAAKTAVYNMSIAGGNSIGTESGIGTGTNIGAGLTLANQLMGSARSNAKKVVILLSDGFANMVYDANGYTIYNYNNEDPNIETAPQWFWDRLNNNLNSLSYSLAPTLDGFYSIKFRYSNNVDSITSLQYYMRQHNASIPNEIFSANDEDQLRDSFKDITDKILPLGIHHVSIKDVLSKYVQLLPNGSSEFRVVKEKDGSSEILIENQVTFDTKTTSEGLVEVTAKFSPNYSLEDGARYVLKFTVTSSQEALDAIAGDKKLEAGDAEGSDVNKLYSNKGASVTYSYGIGNSQTKTKEYSDNPTFKPSDPLTVPVEVEWQGVTGARTVITADQPSNVELKLVQKNKNGGSDNQDYRKTNVNVSKNVSNETRNFEKVAKGYQYDLIAPDVPAFTKEIKNVGTESKPSFKVIYKQLPSLTIKKVLEAENNLNKEFRIKVKLTSPDSKPLNGTFGEITVVNGEAEIRVEKRKRWEGILSYLPRGTHYKVEEEAASTNGYHVTYENQEGDLNKDETSIVTNHKLPSLSVTKKVTGVFANLLKSFKITINIRDAQNSPLNGTYTATVNNKRTPLQFTNGRASIDLNKDQTIKIYGLPLDSHYTVEEESNSSRGYQVSYENQEGKLDGDKSATVTNNKNSVPETGVDFLSSTLMLGIILPLGGIFFTILLGYLVVHRRK
For B1, the “glycan array binding signal (z-score)” value [1] was 10.3, the “glycan array binding signal (z-score)” value [2] was 0.06 and the “glycan array binding signal (z-score)” value [3] was 7.27. The “glycan array binding signal (z-score)” value [4] was -0.656, the “glycan array binding signal (z-score)” value [5] was 0.131 and the “glycan array binding signal (z-score)” value [6] was -0.473. For the same binder, the “glycan array binding signal (z-score)” value [7] was 4.75, the “glycan array binding signal (z-score)” value [8] was -0.125 and the “glycan array binding signal (z-score)” value [9] was -0.715. For the same binder, the “glycan array binding signal (z-score)” value [10] was 5.3, the “glycan array binding signal (z-score)” value [11] was 0.05 and the “glycan array binding signal (z-score)” value [12] was 4.67. The “glycan array binding signal (z-score)” value [13] was 0.782, the “glycan array binding signal (z-score)” value [14] was -0.212 and the “glycan array binding signal (z-score)” value [15] was 3.83. The “glycan array binding signal (z-score)” value [16] was -0.128, the “glycan array binding signal (z-score)” value [17] was -0.7 and the “glycan array binding signal (z-score)” value [18] was 1.74. For the same binder, the “glycan array binding signal (z-score)” value [19] was -0.437, the “glycan array binding signal (z-score)” value [20] was -0.586 and the “glycan array binding signal (z-score)” value [21] was -0.575. For the same binder, the “glycan array binding signal (z-score)” value [22] was -0.151, the “glycan array binding signal (z-score)” value [23] was -0.395 and the “glycan array binding signal (z-score)” value [24] was 0.654. For the same binder, the “glycan array binding signal (z-score)” value [25] was 0.019, the “glycan array binding signal (z-score)” value [26] was 5.14 and the “glycan array binding signal (z-score)” value [27] was 3.75. For the same binder, the “glycan array binding signal (z-score)” value [28] was -0.199, the “glycan array binding signal (z-score)” value [29] was -0.259 and the “glycan array binding signal (z-score)” value [30] was 0.138.
